Source: PubChem BioAssay
This is a sample that favours compounds with a hit; in the whole collection about 10% have one here.
Six1-Eya2 blk: qHTS Assay for Inhibitors of the Six1/Eya2 Interaction; AlphaScreen GST-Six1/His-Eya2 binding, biochemical; hits give low values; Homeobox protein SIX1 (Homo sapiens) + Protein phosphatase EYA2 (Homo sapiens), …; AID 651725, 2012; activity change, % (test concentration not listed); 0.56% of 360,000 active; in the data active = activity change below about -65%; inconclusive = mostly about -30% to -63%; note: % is set by controls: 0 for no effect and ±100 for the full control effect
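Six1/Eya2 binding was read as AlphaScreen signal after compounds were pinned into GST-Six1 plus His-tagged Eya2 (5X stock 250/500 nM) in pH 8.0 Tris/NaCl/TCEP buffer, beads added, then incubated 1 h, 37 C, dark.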
JMJD2A Tudor inh: qHTS Assay for Inhibitors of JMJD2A-Tudor Domain; AlphaScreen JMJD2A-Tudor / H3K4me3 peptide binding; Potency, µM (titrated, usually from 114 µM), without a hit: top-dose activity change, negative = inhibition, most hits filed as inhibitors; 4.4% of 390,000 active; AID 504339, 2011; note: potency is the fitted concentration of half-maximal effect; % is set by controls: 0 for no effect and ±100 for the full control effect; nearly all actives have a fitted effect of over 50% in size
BAZ2B block: qHTS Assay for Inhibitors of BAZ2B | Bromodomain adjacent to zinc finger domain protein 2B (Homo sapiens), Q9UIF8 | AlphaScreen BAZ2B-H3K14Ac peptide displacement | Potency, µM (series often up to 114 µM), for inactives: at the highest dose activity change, negative = inhibition, most hits filed as inhibitors | 4.4% of 360,000 active | AID 504333, 2011; note: potency is the fitted concentration of half-maximal effect; % is set by controls: 0 for no effect and ±100 for the full control effect; nearly all actives have a fitted effect of over 60% in size
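Complex of BAZ2B and biotin-H3K14Ac (50 nM apiece) forms over 30 min at RT, then faces library compounds up to 110 uM for another 30 min; AlphaScreen beads added, 20 min dark incubation, luminescence read.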
CtBP-E1A blk: qHTS Assay for Inhibitors of the CtBP/E1A Interaction | AlphaScreen GST-E1A/His-CtBP binding, 1536-well; hits give low values | activity change, % (test concentration not listed) | 0.49% of 340,000 active; in the data active = activity change below about -65%; inconclusive = mostly about -30% to -63%; note: % is set by controls: 0 for no effect and ±100 for the full control effect
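AlphaScreen with 125 nM GST-E1A and 125 nM His-CtBP (5X stocks) in Tris pH 8.0, 300 mM NaCl, BSA, Tween 20, TCEP. Compounds preincubated 2 h at 37 deg C, then glutathione donor/nickel acceptor beads added for 1 h at 37 deg C in dark.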
HP1b chromo inh: HTS for Inhibitors of HP1-beta Chromodomain Interactions with Methylated Histone Tails | Chromobox protein homolog 1 (Homo sapiens), P83916 | AlphaScreen HP1-beta / biotin-H3K9me3 peptide binding | Potency, µM (top dose mostly 114 µM), for the others: at the top dose activity change, negative = inhibition, hits mostly inhibitors | 0.56% of 390,000 active | AID 540317, 2011; note: potency is the fitted concentration of half-maximal effect; nearly all actives have a fitted effect of over 70% in size
Target sequence (P83916 whole entry, looked up): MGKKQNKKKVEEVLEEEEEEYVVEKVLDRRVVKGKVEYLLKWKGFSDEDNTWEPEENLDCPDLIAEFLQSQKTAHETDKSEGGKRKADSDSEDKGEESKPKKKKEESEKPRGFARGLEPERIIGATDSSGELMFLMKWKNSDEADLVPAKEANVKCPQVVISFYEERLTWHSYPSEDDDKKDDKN
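AlphaScreen: HP1-beta (50 nM) preformed 30 min with biotin-H3(1-18)K9me3 peptide (50 nM) in PBS pH 7.4, 0.01% Tween-20. Compound added for 30 min at RT, then streptavidin donor/nickel chelate acceptor beads (10 ug/mL) for 30 min.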
G9a inh: qHTS Assay for Inhibitors of Histone Lysine Methyltransferase G9a; G9a H3K9 monomethylation, AlphaScreen, 2 h; Potency, µM (doses to about 102 µM), without a hit: top-dose activity, negative = inhibition, most hits filed as inhibitors; 8.8% of 350,000 active; AID 504332, 2011; note: potency is the fitted concentration of half-maximal effect; % is set by controls: 0 for no effect and ±100 for the full control effect; nearly all actives have a fitted effect of over 75% in size
Target sequence (Q96KQ7 913-1193 limits assumed): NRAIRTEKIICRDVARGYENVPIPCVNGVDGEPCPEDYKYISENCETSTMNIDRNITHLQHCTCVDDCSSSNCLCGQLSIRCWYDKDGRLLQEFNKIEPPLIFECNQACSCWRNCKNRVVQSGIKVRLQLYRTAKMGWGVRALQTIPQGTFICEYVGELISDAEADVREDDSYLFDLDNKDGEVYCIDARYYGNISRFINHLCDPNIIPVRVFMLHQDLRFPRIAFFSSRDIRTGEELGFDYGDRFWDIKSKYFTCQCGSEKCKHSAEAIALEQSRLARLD
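Methyltransferase reactions run at room temperature for 2 h (20 nM enzyme, 500 nM biotin-H3K9 peptide, 20 uM SAM) after a 15 min compound preincubation; product detected by AlphaScreen beads and anti-H3K9me1 antibody.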
* marks the source's active call; other numbers are inactive results; ? = inconclusive; · = no result given; ! = not active in a repeat; [ ] = another dose, or the depositor's remark. Unless noted, calls come from the whole dose curve; as a rule, active = well fitted inhibition curve with a large enough effect; inconclusive = small, poorly fitted or top-dose-only effect; inactive = no such curve, though single readings can be large or run the other way.

SMILES	Six1-Eya2 blk	JMJD2A Tudor inh	BAZ2B block	CtBP-E1A blk	HP1b chromo inh	G9a inh
Cc1ccc(C)c(-n2sc3ccc(F)cc3c2=O)c1	-7.6	14.1µM*	17.8µM*	-15.6	-25.5%	-0.6%[0.501 µM]
COc1ccc(NC(=S)Nc2ccccc2F)c(OC)c1	-8.1	-11.5%	-2.2%	2.1	13.6%	11.4%
COc1cccc(NC(=O)C(Cc2ccccc2)n2cccc2)c1 (stereo not drawn)	-13.9	-12.0%	?	-1.8	10.5%	-25.2%
CCc1nnc(NS(=O)(=O)c2ccc(N=Cc3c(C)[nH]n(-c4ccc(C)c(C)c4)c3=O)cc2)s1	?	-31.0%	50.1µM*	?	-8.4%	-48.6%
CCOC(=O)c1[nH]cnc1C(=O)Nc1cccc(OC)c1	?	?	?	-9.8	29.3%	28.2µM*!
O=C1NC(=S)S/C1=C\c1cc2ccccc2nc1N1CCCCC1	8.2	44.7µM*	-32.7%	2.0	-17.3%	-27.7%
Cc1ccc(N(CC(=O)N2CCN(c3cc(C)ccc3C)CC2)S(=O)(=O)c2c(C)nn(C)c2C)cc1	·	?	·	·	5.6%	?
COc1ccc(CN2CCC(C(=O)c3cccc(Cl)c3)CC2)cc1	1.2	-13.0%	0.3%	1.8	14.8%	-8.9%[0.501 µM]
COc1ccc(C)cc1S(=O)(=O)N1CCN(c2cccc(Cl)c2)CC1	·	-3.7%	-9.9%	·	26.4%	0.9%[59 µM]
Cc1cc(C)cc(C(=O)NCCc2sc(-c3ccc(F)cc3)nc2C)c1	·	1.0%	-10.1%	·	33.8%	-6.3%[12.7 µM]
COc1ccccc1NC(=O)CC1Sc2ccc(C(F)(F)F)cc2NC1=O (stereo not drawn)	·	-9.8%	2.6%	·	37.7%	0.6%[59 µM]
CCN1C(=O)/C(=C/c2ccc(OCc3ccc(C(=O)O)cc3)c(Cl)c2)NC1=S	-8.0	?	?	-3.1	-4.7%	70.8µM*
CC1C/C(=N\Nc2ccc(S(N)(=O)=O)cc2[N+](=O)[O-])CC(C)(C)C1 (stereo not drawn)	-27.6	?	?	-29.2	?	14.1µM*
COc1c(C)cc(S(=O)(=O)NCc2ccccn2)c(C)c1C	0.2	25.1µM*	3.9%	7.7	30.8%	-13.9%[0.501 µM]
Cc1c(C#N)c2ccccc2n1C	3.6	-4.1%	-1.1%	11.1	37.2%	26.0%
CC(C)(C)OC(=O)N1CCC(c2c(C(=O)N3CCN(c4ccccc4)CC3)cnn2-c2ccccc2)CC1	·	-29.1%	0.9%[57.1 µM]	·	-9.1%	?
CCc1nnc(NC(=O)CSCc2cc(=O)c3ccc(C)cc3[nH]2)s1	·	-21.8%	0.7%	·	16.7%[57 µM]	4.8%[59 µM]
Cc1nn(C(=O)CCCn2cc([N+](=O)[O-])cn2)c(C)c1Cl	0.1	20µM*	6.0%	-2.3	2.2%	-31.5%
CCSc1ccccc1C(=O)Nc1cc(OC)c(OC)c(OC)c1	-2.3	-33.3%	-13.0%	-8.9	9.9%	3.55µM*
CC(C)c1ccc(NC(=O)Cn2nnc(C(=O)NCc3ccc(Cl)cc3)c2N)cc1	·	-19.1%	9.0%[57.1 µM]	·	-8.0%	-2.5%[59 µM]
COc1ccc(NC(=O)c2c(C)oc3ccc(O)c(CN4CCCCCC4)c23)cc1	·	?	-27.1%	·	23.8%	-10.5%[59 µM]
O=C(N/N=C/c1ccoc1)c1ccccc1O	-10.4	-18.8%	?	-1.1	3.1%	-5.4%
CCNc1ccc(Br)cc(C(=O)/C=C/c2ccc3c(c2)OCO3)c1=O	-5.4	44.7µM*	22.4µM*	-1.8	20µM*	·
CCc1c(C)sc(NC(=O)C2CCCO2)c1C#N (stereo not drawn)	1.2	-25.2%[57.1 µM]	-1.6%	-0.8	?	8.91µM*
O=C(N/N=C/c1cc(Cl)cc([N+](=O)[O-])c1O)c1cc(-c2ccccn2)nc2ccccc12	-10.8	44.7µM*	?	19.9	?	-5.7%[12.7 µM]
S=C1NCCOCCOCCOCCOCCN1	1.9	-1.9%	0.5%	3.9	28.7%	?
O=C(/C=C/c1ccco1)Nc1cccc(C(=O)Nc2ccccc2C(=O)O)c1	?	79.4µM*	?	?	-18.4%	·
